# Measured values taken from the supplement of paper PMC5940239.
# How the values were obtained:
# [1] = system: Madurella mycetomatis MM55; details: 7 days
# [2] = system: Madurella mycetomatis MM55; assay: IC90; higher = less potent; details: 7 days
# [3] = system: Madurella mycetomatis MM55; assay: percent growth relative to solvent control; higher = less inhibition, active = 20 or less; details: 100 µM; 7 days
Compound,IC50 [1] [µM],IC90 [2] [µM],percent growth [3]
CCOC(=O)c1c(NC(=O)c2c(F)c(F)c(F)c(F)c2F)sc(C(N)=O)c1C,60.5,92.8,1.26% (active)
O=C(Nc1ccc(N2CCNCC2)cc1)c1ccn2ncc(-c3cccc(Cl)c3)c2n1,2.95,4.9,8.12% (active)
Cc1ccc(-c2nc(CN(Cc3ccccn3)C(C)C)cs2)o1,53.9,90,0.31% (active)
CC(C)(C)c1ccc(N[C@@H]2CCCC[C@H]2NC(=O)c2ccco2)cc1,53,89.7,-1.4% (active)
Cc1ccc2c(c1C)NC(=O)C21NN=C(c2ccccc2)S1 (configuration not stated),37.9,61.2,4.4% (active)
CC[P](CC)(CC)=[Au][S][C@H]1O[C@@H](COC(C)=O)[C@H](OC(C)=O)[C@@H](OC(C)=O)[C@@H]1OC(C)=O,17.1,45.8,3.51% (active)
CC1=Nc2ccc(Cl)cc2C(O)(c2ccc(C)cc2)N1CCN1CCCCC1 (configuration not stated),49.3,92.3,2.85% (active)
COc1ccc(CN2CCOc3ccc(C(C)(O)CN(C)C)cc3C2)cc1C (configuration not stated),60.6,93.5,2.42% (active)
CCc1c(C)nc(-n2nc(C)cc2NC(=O)c2ccccc2SC)[nH]c1=O,6.75,15.1,2.44% (active)
c1ccc(Oc2ccc(-c3cc(CN4CCOCC4)[nH]n3)cc2)cc1,65.4,95.6,3.77% (active)
CNCCC(Oc1ccc(C(F)(F)F)cc1)c1ccccc1 (configuration not stated),10.1,18.6,1.78% (active)
CN1CCCC1CCO[C@](C)(c1ccccc1)c1ccc(Cl)cc1 (some centres not stated),9.85,18.3,-0.386% (active)
CC(=O)Nc1ccc(-c2noc(CC3CCCN(Cc4cccc(F)c4C)C3)n2)cc1 (configuration not stated),66.2,94.5,1.89% (active)
COc1cccc(-n2nnnc2S(C)(=O)=O)c1,59.9,92.6,1.2% (active)
CCOc1ccc2cc(-c3nn(CC4CCN(C)CC4)c4ncnc(N)c34)ccc2c1,51.8,87.8,-3.52% (active)
CN1CCCN(C(c2ccccc2)c2ccc(Cl)cc2)CC1 (configuration not stated),10.2,18.6,2.74% (active)
Cc1nc(-c2ccccn2)nc(N(C)CCc2ccccc2)c1Cl,9.25,17.8,2.82% (active)
CNC(=O)c1nn(C)c2c1C(C)(C)Cc1cnc(Nc3ccc(N4CCN(C)CC4)cc3)nc1-2,10.7,21.5,0.489% (active)
NCCN(C(=O)c1ccc(Cl)cc1Cl)c1ccc(OCc2ccc(Cl)cc2)cc1,10.5,17.9,4.52% (active)
Cc1cc(NCCc2ccccc2)nc(NC(=N)Nc2ccc(Cl)cc2)n1,10.4,18.8,-1.87% (active)
Cc1ccc(NC(=O)CC2COc3ccccc3O2)cc1Cl (configuration not stated),51.9,91.3,1.24% (active)
CC1=NN(c2nc3ccccc3s2)C(=O)C1Cc1cccc2ccccc12 (configuration not stated),62.1,93,1.31% (active)
O=C1COCc2ccc(Br)cc2N1Cc1ccc(C(F)(F)F)cc1,45,95.4,9.1% (active)

Compound,IC50 [1] [µM],IC90 [2] [µM],percent growth [3]
Cc1cnc(N2CCN[C@@H](Cc3ccccc3)C2)nc1Oc1ccc(-n2ccnc2)cc1,10.7,20.8,3.67% (active)
COc1cc(NC(C)CCCN)c2ncccc2c1 (configuration not stated),64.5,92.8,0.211% (active)
CCN(CC)CCCCCCNc1cc(OC)cc2c(C)ccnc12,9.8,17.8,-1.36% (active)
Cc1nnc(NCc2cccc(Cl)c2)c2ccccc12,29.1,62.8,-0.336% (active)
C[C@@H]1[C@H](O)[C@@H](C)/C=C/C=C/C=C/C=C/C=C/C=C/C=C/[C@H](O[C@@H]2O[C@H](C)[C@@H](O)[C@H](N)[C@@H]2O)C[C@@H]2O[C@](O)(C[C@@H](O)C[C@@H](O)[C@H](O)CC[C@@H](O)C[C@@H](O)CC(=O)O[C@H]1C)C[C@H](O)[C@H]2C(=O)O,9.7,20.1,7.03% (active)
Oc1c(I)cc(I)c2cccnc12,2.55,4.65,-2.46% (active)
COc1cc(CN2CCC3(C=Cc4ccccc43)CC2)cc2c1OCO2,28,91.5,4.12% (active)
O=C(NC1CC1)c1ccc(N2CCOc3ccc(Cl)cc32)s1,34.5,51.8,-2.78% (active)
Cc1cc(C)c2cc(C(=O)NC3CCCCCCC3)[nH]c2c1,64.9,94.3,2.52% (active)
Cc1nc(-c2ccccn2)nc(N2CCC(Cc3ccccc3)C2)c1Cl (configuration not stated),5.1,13.7,6.94% (active)
Clc1ccc(Cl)c(CO[C@H]2CCCC[C@@H]2n2ccnc2)c1,14.2,67.5,1.03% (active)
Brc1cncc(-c2cc(NCCCn3ccnc3)nc(-c3ccccc3)n2)c1,55,90.8,-0.251% (active)
CCC(Sc1nc2ccccc2o1)C(=O)Nc1nccs1 (configuration not stated),37.1,56.5,0.757% (active)
Cc1nn(C(=O)Nc2cccc(C(F)(F)F)c2)c(C)c1Sc1ncccn1,68.5,94,1.34% (active)
Cc1ccc2nc(C)c(-c3ccn(Cc4ccccc4)n3)n2c1,39.8,90.8,2.95% (active)
Cc1cc(C)nc(-n2nc(C)cc2Nc2ccccc2)n1,58.1,91.3,-0.531% (active)
CC(=O)NC[C@@H]1CN(c2ccc(N3CCOCC3)c(F)c2)C(=O)O1,–,–,107% (inactive)
O=C(Nc1ccc(N2CCNCC2)nc1)c1oc(-c2ccccc2)nc1C(F)(F)F,37.9,85.3,-3.61% (active)
NCC(=O)N1CCn2c(nc(-c3ccccc3)c2Nc2ccc3c(c2)OCO3)C1,–,–,157% (inactive)
CCCCN(CCCC)c1c(C#N)cc(S(=O)(=O)Nc2ccccc2)cc1C#N,–,–,85.7% (inactive)
CN1CCN(c2nccc3[nH]c(-c4cccc(F)c4)cc23)CC1,50.5,93,3.26% (active)
Nc1nc(N)c2c3c(sc2n1)CN(Cc1ccccc1)CC3,–,–,88% (inactive)
